PubChem BioAssay (NCATS)
“And” between values parts separate entries of the source, which are not always exact repeats. Equal values may be shown once. Records with an inconclusive call do not appear. A number with no mark means an inactive call. The source made the active and inactive calls. Calls follow the shape of the dose curve; as a rule, active = well fitted curve in the direction sought with a large enough effect; inconclusive = small, poorly fitted or top-dose-only effect, or another doubt; inactive = no such curve, though single readings can be large; an effect the other way counts as inactive or inconclusive.

experiment: qHTS of pediatric cancer cell lines to identify multiple opportunities for drug repurposing: Confirmatory screen for NB1643 cells (AID 1347109); details: NB1643 neuroblastoma cell viability; series mostly up to 45.9 µM; activity change, negative = cytotoxic: at the top concentration; also: nearly all actives have a fitted effect of over 45% in size;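 as to activity change, negative = cytotoxic: plate controls were DMSO for no effect and bortezomib for full effect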
In short: (§1)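 Cells (500-1,000/well) in growth media were settled 5 h at 37 degrees C, then given compounds for 48 h. Viability was read as CellTiter-Glo luminescence. Primary runs used MIPE at 11 points (0.78 nM-46 µM) and NPC at 8 points (0.59 nM-46 µM); follow-ups used 11 points.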
Potency is read from the fitted curve at half-maximal effect.

Compound | activity change, negative = cytotoxic | Potency
CCOc1cc(CC(=O)N[C@@H](CC(C)C)c2ccccc2N2CCCCC2)ccc1C(=O)O | 7.86% | 
C[C@]12CCC(=O)C=C1CC[C@@H]1[C@H]2[C@@H](O)C[C@@]2(C)[C@H]1CC[C@]2(O)C(=O)CO | -1.7% | 
O=C(CCc1ccc(O)cc1)c1c(O)cc(O)cc1O | 0.232% | 
CCN(CC)C(=S)SSC(=S)N(CC)CC |  | 8.27 µM (active)
COc1cc(C(C)=O)ccc1OCCCN1CCC(c2noc3cc(F)ccc23)CC1 | -28.7% | 
Cc1ccc(NC(=O)c2ccc(CN3CCN(C)CC3)cc2)cc1Nc1nccc(-c2cccnc2)n1 | -15.7% | 
CC[C@]1(O)C[C@H]2CN(CCc3c([nH]c4ccccc34)[C@@](C(=O)OC)(c3cc4c(cc3OC)N(C=O)[C@H]3[C@@](O)(C(=O)OC)[C@H](OC(C)=O)[C@]5(CC)C=CCN6CC[C@]43[C@@H]65)C2)C1 |  | 10.4 nM (active) and 1.04 µM (active)
Nc1nc(Cl)nc2c1ncn2[C@H]1C[C@H](O)[C@@H](CO)O1 |  | 2.08 µM (active)

experiment: qHTS of pediatric cancer cell lines to identify multiple opportunities for drug repurposing: Confirmatory screen for A673 cells (AID 1347110); details: A673 Ewing sarcoma cell viability; series mostly up to 45.9 µM; activity change, negative = cytotoxicity: at the top concentration;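 also: cells exposed to compound for 48 h before the viability read; nearly all actives have a fitted effect of over 65% in size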;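 as to activity change, negative = cytotoxicity: plate controls were DMSO neutral control for no effect and bortezomib positive control for full effect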
In short: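 A673 cells at 500-1,000 cells/well were dosed 5 h after plating, in dilution series up to 46 uM final; primary runs used 8 or 11 points and confirmatory runs used 11 points. Viability was read by CellTiter-Glo luminescence after 48 h, against DMSO and 2.3 uM bortezomib controls.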

Compound | Potency | activity change, negative = cytotoxicity
Cc1nc(Nc2ncc(C(=O)Nc3c(C)cccc3Cl)s2)cc(N2CCN(CCO)CC2)n1 | 20.8 µM (active) | 
C[C@]12CCC(=O)C=C1CC[C@@H]1[C@H]2[C@@H](O)C[C@@]2(C)[C@H]1CC[C@]2(O)C(=O)CO |  | -9.03%
O=C(CCc1ccc(O)cc1)c1c(O)cc(O)cc1O |  | 9.89%
CCN(CC)C(=S)SSC(=S)N(CC)CC | 0.522 µM (active) | 
COc1cc(C(C)=O)ccc1OCCCN1CCC(c2noc3cc(F)ccc23)CC1 |  | 12.5%
Cc1ccc(NC(=O)c2ccc(CN3CCN(C)CC3)cc2)cc1Nc1nccc(-c2cccnc2)n1 |  | 3.02%
CC[C@]1(O)C[C@H]2CN(CCc3c([nH]c4ccccc34)[C@@](C(=O)OC)(c3cc4c(cc3OC)N(C=O)[C@H]3[C@@](O)(C(=O)OC)[C@H](OC(C)=O)[C@]5(CC)C=CCN6CC[C@]43[C@@H]65)C2)C1 | 14.7 nM (active) and 18.5 nM (active) | 
Nc1nc(Cl)nc2c1ncn2[C@H]1C[C@H](O)[C@@H](CO)O1 | 3.69 µM (active) | 

experiment: qHTS of pediatric cancer cell lines to identify multiple opportunities for drug repurposing: Confirmatory screen for SK-N-MC cells (AID 1347111); details: SK-N-MC cell viability; series mostly up to 45.9 µM; activity change, negative = cytotoxic: at the top concentration;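 also: cells exposed to compound for 48 h before the readout; nearly all actives have a fitted effect of over 70% in size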;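 as to activity change, negative = cytotoxic: plate controls were DMSO for no effect and bortezomib for full effect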
In short: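 Metabolically active cells were quantified by ATP-dependent luminescence (CellTiter-Glo, 15 min at room temperature) following 48 h treatment. Cells had been plated at 500-1,000 per well and settled for 5 h beforehand.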

Compound | Potency | activity change, negative = cytotoxic
CC1(C)C(=O)N(CCN2CCC(C(=O)c3ccc(F)cc3)CC2)c2ccccc21 | 3.29 µM (active) | 
O=C(CCc1ccc(O)cc1)c1c(O)cc(O)cc1O |  | 14.8%
CC[C@]1(O)C[C@H]2CN(CCc3c([nH]c4ccccc34)[C@@](C(=O)OC)(c3cc4c(cc3OC)N(C=O)[C@H]3[C@@](O)(C(=O)OC)[C@H](OC(C)=O)[C@]5(CC)C=CCN6CC[C@]43[C@@H]65)C2)C1 | 23.3 nM (active) and 104 nM (active) | 
Nc1nc(Cl)nc2c1ncn2[C@H]1C[C@H](O)[C@@H](CO)O1 | 6.57 µM (active) | 

experiment: qHTS of pediatric cancer cell lines to identify multiple opportunities for drug repurposing: Confirmatory screen for BT-12 cells (AID 1347112); details: BT-12 rhabdoid tumor cells, viability; series mostly up to 45.9 µM; activity change, negative = cytotoxic: at the top concentration; also: nearly all actives have a fitted effect of over 55% in size; as to activity change, negative = cytotoxic: % is scaled to controls: 0 for no effect and ±100 for the full control effect
In short: as §1

Compound | Potency | activity change, negative = cytotoxic
Cc1nc(Nc2ncc(C(=O)Nc3c(C)cccc3Cl)s2)cc(N2CCN(CCO)CC2)n1 | 6.57 µM (active) | 
CCOc1cc(CC(=O)N[C@@H](CC(C)C)c2ccccc2N2CCCCC2)ccc1C(=O)O |  | -2.92%
C[C@]12CCC(=O)C=C1CC[C@@H]1[C@H]2[C@@H](O)C[C@@]2(C)[C@H]1CC[C@]2(O)C(=O)CO |  | -2.98%
O=C(CCc1ccc(O)cc1)c1c(O)cc(O)cc1O |  | -1.27%
CC[C@]1(O)C[C@H]2CN(CCc3c([nH]c4ccccc34)[C@@](C(=O)OC)(c3cc4c(cc3OC)N(C=O)[C@H]3[C@@](O)(C(=O)OC)[C@H](OC(C)=O)[C@]5(CC)C=CCN6CC[C@]43[C@@H]65)C2)C1 | 36.9 nM (active) and 208 nM (active) | 
Nc1nc(Cl)nc2c1ncn2[C@H]1C[C@H](O)[C@@H](CO)O1 |  | -20.4%

experiment: qHTS of pediatric cancer cell lines to identify multiple opportunities for drug repurposing: Confirmatory screen for DAOY cells (AID 1347114); details: DAOY medulloblastoma cells viability, cytotoxicity qHTS; series mostly up to 45.9 µM; activity change, negative = cytotoxic: at the top concentration; also: nearly all actives have a fitted effect of over 65% in size; as to activity change, negative = cytotoxic: % is scaled to controls: 0 for no effect and ±100 for the full control effect
In short: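 Viability measured as metabolically active cells via CellTiter-Glo luminescence following 48 hours of compound exposure, 11-point dilutions in confirmatory testing. 500-1,000 cells/well plated 5 hours before dosing; controls were DMSO and 2.3 µM bortezomib.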

Compound | Potency | activity change, negative = cytotoxic
Cc1nc(Nc2ncc(C(=O)Nc3c(C)cccc3Cl)s2)cc(N2CCN(CCO)CC2)n1 | 16.5 µM (active) | 
CC1(C)C(=O)N(CCN2CCC(C(=O)c3ccc(F)cc3)CC2)c2ccccc21 |  | -24.2%
CCOc1cc(CC(=O)N[C@@H](CC(C)C)c2ccccc2N2CCCCC2)ccc1C(=O)O |  | -19.6%
C[C@]12CCC(=O)C=C1CC[C@@H]1[C@H]2[C@@H](O)C[C@@]2(C)[C@H]1CC[C@]2(O)C(=O)CO |  | 0.195%
CCN(CC)C(=S)SSC(=S)N(CC)CC | 9.27 µM (active) | 
Cc1ccc(NC(=O)c2ccc(CN3CCN(C)CC3)cc2)cc1Nc1nccc(-c2cccnc2)n1 | 16.5 µM (active) | 
CC[C@]1(O)C[C@H]2CN(CCc3c([nH]c4ccccc34)[C@@](C(=O)OC)(c3cc4c(cc3OC)N(C=O)[C@H]3[C@@](O)(C(=O)OC)[C@H](OC(C)=O)[C@]5(CC)C=CCN6CC[C@]43[C@@H]65)C2)C1 | 82.7 nM (active) and 92.8 nM (active) | 
Nc1nc(Cl)nc2c1ncn2[C@H]1C[C@H](O)[C@@H](CO)O1 |  | -30.9%

experiment: qHTS of pediatric cancer cell lines to identify multiple opportunities for drug repurposing: Confirmatory screen for NB-EBc1 cells (AID 1347115); details: NB-EBc1 neuroblastoma cells, viability (cytotoxicity); series mostly up to 45.9 µM; activity change, negative = cytotoxic: at the top concentration;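 also: cells exposed to compound for 48 h before the viability read; nearly all actives have a fitted effect of over 45% in size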; as to activity change, negative = cytotoxic: % is scaled to controls: 0 for no effect and ±100 for the full control effect
In short: as §1

Compound | activity change, negative = cytotoxic | Potency
Cc1nc(Nc2ncc(C(=O)Nc3c(C)cccc3Cl)s2)cc(N2CCN(CCO)CC2)n1 | -99.1% | 
C[C@]12CCC(=O)C=C1CC[C@@H]1[C@H]2[C@@H](O)C[C@@]2(C)[C@H]1CC[C@]2(O)C(=O)CO | -2.4% | 
O=C(CCc1ccc(O)cc1)c1c(O)cc(O)cc1O | -12.2% | 
COc1cc(C(C)=O)ccc1OCCCN1CCC(c2noc3cc(F)ccc23)CC1 | -8.47% | 
Cc1ccc(NC(=O)c2ccc(CN3CCN(C)CC3)cc2)cc1Nc1nccc(-c2cccnc2)n1 | -2.14% | 
CC[C@]1(O)C[C@H]2CN(CCc3c([nH]c4ccccc34)[C@@](C(=O)OC)(c3cc4c(cc3OC)N(C=O)[C@H]3[C@@](O)(C(=O)OC)[C@H](OC(C)=O)[C@]5(CC)C=CCN6CC[C@]43[C@@H]65)C2)C1 |  | 827 nM (active) and 4.14 µM (active)
